Here are results for 40 molecules from PubChem BioAssay (NCI).

About 79,000 compounds went through this panel and 15% of them were active in at least one assay; those are over-represented in the sample as a whole. A number with no mark means an inactive call. Rule as the data show it: active = growth inhibition above about 70%; inactive = the rest.

A short description of this experiment: NCI Yeast Anticancer Drug Screen. Data for the rad50 strain (AID 155).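 Also: 0% = growth of vehicle-only cultures of the same strain.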 Particulars: S. cerevisiae rad50 strain growth inhibition, hits give high values; at 50.0 µM unless noted. The procedure: Growth inhibition of yeast strains with defined genetic alterations is measured as a screen for potential anti-cancer activity. Selected strains with alterations in DNA damage repair or cell cycle control were exposed to compounds and growth inhibition was measured relative to vehicle treated controls. The strain used in this assay is rad50
On to `O=S(=O)(/C(=C\c1ccccc1)c1ccccc1)c1ccccc1`, for which the growth inhibition is -4.8%.
With `Nc1ccc(NC(=O)Nc2ccccc2)cc1`, the growth inhibition is 5.65%.
On to `CC(=O)OC1CC2C3CCc4cc(O)ccc4C3CCC2(C)C1` (stereo not given), for which the growth inhibition is 22.4%.
For `NC(=S)/N=C(/c1nc2ccc(Cl)cc2[nH]c1=O)C(O)c1ccccc1Cl` (stereo not given), the growth inhibition was -2.85%.
For `CCOC(=O)N(C)C1(c2ccccc2)CCN(CCCC(=O)c2ccc(F)cc2)CC1` the value was 23%; for `O=C1C=CC(=Nc2ccc3c(c2)-c2ccccc2C3)O1`, 3.2%.
For `O=S(=O)(N/N=C/c1cccc(Cl)c1Cl)c1ccccc1` the value was 9.3%; for `CC(=O)OC1CCC(C(C)(C)C)CC1` (stereo not given), -12.8%.
For `CSC1=NC(C(N)=O)C(N)N1C` (stereo not given), the growth inhibition is -3.1%.
On to `N#CC(C(=O)NN)C1CCCCC1` (stereo not given), for which the growth inhibition is -0.85%.
For `CC[N+]1(CN2CCCCC2)CCCCC1` the value was 18.5%; for `CC(=O)OC/C(=C/C#N)C1CCC2C3CC=C4CC(OC(C)=O)CCC4(C)C3CCC12C` (stereo not given), 15.6%; for `CCCOc1cc2c(cc1C(C)c1ccc(OC)c(C)c1)OCO2` (stereo not given), -3.55%.
For `CCC1CC(C)=CCN1S(=O)(=O)c1ccc(C)cc1` (stereo not given) the value was -12.6%.
The value for `COc1ccc2c(c1)CCC1=C2CCC2(C)C1=CCS2(=O)=O` (stereo not given) was 3.85%; that for `CN(C)C(=S)S(=O)(=O)c1ccccc1` was 51.5%; that for `Cn1c2ccccc2c2nnc(NCCCO)nc21` was 18.9%.
Regarding `N=C(N)CCNC(=O)C1CCC(N)=N1` (stereo not given), the growth inhibition is -4.85%.
Take `C=C(C)C(C)/C(C)=N/NC(N)=O` (stereo not given) (tested in a mixture with another compound): the growth inhibition was 6.85%.
In the case of `CCOc1nc(=O)n(C2OC(CO)C(O)C2O)s1` (stereo not given), the growth inhibition is 26.4%.
The value for `CCN(CC)CCNc1cc(OC)c(OC)cc1[N+](=O)[O-]` was -35%.
The value for `CC1(C)OCC(C2OC3OC(C)(C)OC3C2N)O1` (stereo not given) was 10.8%; that for `CN(C)C(=O)Sc1ccc(C(C)(C)C)cc1` was 8.3%.
As to `CC(=O)CC/C=C(\C)CC(C)C`, the growth inhibition was 17.4%.
For `Cc1ccc2cc(-c3ccccc3)[nH]c2c1` the value was -15.3%; for `COc1cccc(/C=C/c2ccnnc2)c1`, 4.3%.
The value for `CN1CCN(C2c3ccccc3OC(C)(C)C2O)CC1` (stereo not given) was -23.9%; that for `CN1C=C(C(N)=O)Cc2ccsc21` was 10.7%.
For `CCOC(=O)CSCC(C)C(=O)OC` (stereo not given) the value was -0.3%; for `S=c1[nH]nc(-c2ccccc2Cl)o1`, -47.9%; for `ClCCN1CCOC1=Nc1ccc2c(c1)CCCC2`, -21.2%.
`Brc1ccccc1C#Cc1ccccc1Br`: the growth inhibition is 0.7%.
The value for `Cc1ccc(Nc2ccc(C)cc2[N+](=O)[O-])cc1` was 18.3%; that for `COC(=O)C1=CO[C@@H](OC2OC(CO)C(O)C(O)C2O)[C@H]2[C@@H]1C=C[C@@]21C=C([C@H](C)OC(=O)/C=C/c2ccc(OC3OC(CO)C(O)C(O)C3O)cc2)C(=O)O1` (stereo not given in full) was -18.4%; that for `CCOC(=O)NC(=O)c1cn(CCSCCOC(=O)NCCCCCCNC(=O)OCCSCCn2cc(C(=O)NC(=O)OCC)c(=O)n(C)c2=O)c(=O)n(C)c1=O` was -26%.
`COc1ccc(OC)c(NC(=O)CCCC(=O)C(C#N)c2ccc(CC#N)cc2)c1` (stereo not given): the growth inhibition is -15.8%.
The value for `CCOc1ccc(C(=O)C[N+]2(CCc3ccccc3)CCOCC2)cc1` was -12.9%; that for `N/N=C1\C(=O)N(C2CCCCCC2)C(=O)C1C(=O)NC1CCCCCC1` (stereo not given) was -13.3%; that for `Cc1nn(C(=O)c2ccc(Cl)cc2)c2c1C(c1ccc([N+](=O)[O-])cc1)SC(N)=N2` (stereo not given) was -14.8%.
As for `C=C=C(C)[Si](C)(C)C`, the growth inhibition was -14.8%.
